The list shows a part of the results. Values without a mark were called inactive. The source made the active and inactive calls.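 How the source made its calls: active means inhibition above the mean of stimulated solvent-only control wells plus 3 SD (cut at about 22% in these data); inactive means the rest.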

The assay is described as follows: blockers of isoproterenol-driven CNG channel signal – cell-based, HEK293-CNG parental, membrane potential fluorescence, Y1 set, counter-screen for NPY-Y1 potentiator/agonist project (AID 1704).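 Further: 0% = isoproterenol-stimulated DMSO wells and 100% = unstimulated DMSO wells.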 The following applies: isoproterenol cAMP, at 3.6 µM, stronger effect = higher value. (Counterscreens check selectivity or assay interference.)
As a reminder, the inhibition is the drop in the measured response relative to a control, in per cent. With `O=C1/C(=C/c2coc3ccc(O)cc3c2=O)SC(=S)N1c1ccccc1`, the inhibition is 11.7%.

For the compound `Cc1ccccc1NCC(=O)N/N=C\c1ccc([N+](=O)[O-])s1`, the inhibition is 33.8% (active).

For the compound `N#Cc1ccc(C(=O)Nc2nc(-c3cccs3)c(C(=O)C(F)(F)F)s2)cc1`, the inhibition is -18.5%.

With `CSc1nc(-c2ccco2)nn1C(=O)c1ccccc1Cl`, the inhibition is 12.3%.

With `COC(=O)c1ccc(NC(=O)CN(c2ccc(C)cc2)S(=O)(=O)c2c(C)n[nH]c2C)cc1`, the inhibition is 36.6% (active).

In the case of `CC1=C/C(=N\OS(=O)(=O)c2ccccc2)C=CC1=O`, the inhibition is 16.7%.

With `CC(=O)c1ccc(NC(=O)C2CC(=O)Nc3nc4ccccc4n32)cc1` (stereo unspecified), the inhibition was 32.8% (active).

As to `O=C(Nc1ccc2c(c1)CCC2)c1cccc(S(=O)(=O)Nc2ccccc2Cl)c1`, the inhibition was 7.5%.

Regarding `Cc1cccc(OCC(O)CN2CCN(CCN3C(=O)c4cccc5cccc(c45)C3=O)CC2)c1C` (stereo unspecified), the inhibition was 51.3% (active).

As to `CN1C(=O)c2ccccc2C(C(=O)NCCCN2CCCC2)C1c1c[nH]c2ccccc12` (stereo unspecified), the inhibition was -0.85%.

As for `O=C(c1cccs1)N1CCN(C(=O)N2CCOCC2)CC1`, the inhibition was 1.33%.

`CCn1c2ccccc2c2cc(NC(=O)Nc3ccc([N+](=O)[O-])cc3C)ccc21`: the inhibition is 16.4%.

On to `COC(=O)c1sc(-c2ccc(C(C)(C)C)cc2)cc1NC(=O)/C=C/C(=O)O`, for which the inhibition is 24.5% (active).

In the case of `O=C(Nc1ccccc1C(F)(F)F)c1cc(-c2ccc(O)cc2)on1`, the inhibition was -10.9%.

For `COCCn1nnnc1C(c1ccccc1Cl)N1CCN(c2ccccc2OC)CC1` (stereo unspecified), the inhibition is -5.71%.

In the case of `O=[N+]([O-])c1cc(Cl)cc(/C=N/NC(=S)Nc2cc(S(=O)(=O)N3CCOCC3)ccc2Cl)c1O`, the inhibition was 66.5% (active).

(Values after PubChem BioAssay AID1704 (The Scripps Research Institute Molecular Screening Center, 2009).)
